Reference: PubChem BioAssay AID651871 (Sanford-Burnham Center for Chemical Genomics, 2012)

Test system: HL-1
Assay: protection of cardiomyocytes from stress damage, SAR follow-up, cell-based, panel, H9c2 and HL-1, ATP luminescence, set 2 (AID 651871);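 also: cells exposed to stressor for 2 h before ATP readout; reference of the scale not given here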
Conditions: H9c2/HL-1 cardiomyocytes, 2-deoxyglucose stress, with 2-deoxyglucose, run 10, at 19.8 µM (top of the series)

Q: How did the activity (protection/inhibition) turn out when `COc1ccc2c(c1OC)C(=O)N1c3ccccc3C(=O)N(Cc3cccc(Cl)c3Cl)C21` (stereo unspecified) was run?
A: The activity (protection/inhibition) was 33.5%.
